# Measurements: PubChem BioAssay AID1671190 (National Center for Advancing Translational Sciences (NCATS), 2021)
# Several values for one entry are separate records, joined by “and”; a condition that tells them apart may be missing. Identical values can stand only once. Screen size: about 580,000 compounds; about 6,100 (1.1%) were called active. Not shown: some 15% with an inconclusive outcome. The sample holds actives, similar compounds and a random draw of the others, so the mix is not that of the screen. Calls follow the shape of the dose curve; as a rule, active = well fitted inhibition curve with a large enough effect; inconclusive = small, poorly fitted or top-dose-only effect, or another doubt; inactive = no such curve, though single readings can be large or run the other way.
# Target: Polyunsaturated fatty acid lipoxygenase ALOX12 (Homo sapiens) (UniProt P18054)
# Assay: Primary qHTS assay for inhibitors of human arachidonate 12S-lipoxygenase (ALOX12): Round 2
# Details: purified 12hLO, xylenol orange hydroperoxide absorbance; series mostly up to 108 µM; activity change, negative = inhibition: at the top concentration
# Outline: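 Hydroperoxide product was detected by ferrous iron/xylenol orange as the 573 to 405 nm absorbance ratio. Arachidonic acid at 40 uM (final) was turned over for 30 min at room temperature by 150 nM human 12hLO, pH 7.0 Hepes buffer, after 15 min compound preincubation.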
# % is scaled to controls: 0 for no effect and ±100 for the full control effect; potency is read from the fitted curve at half-maximal effect.
# Polyunsaturated fatty acid lipoxygenase ALOX12 (Homo sapiens), sequence (P18054 whole entry, looked up): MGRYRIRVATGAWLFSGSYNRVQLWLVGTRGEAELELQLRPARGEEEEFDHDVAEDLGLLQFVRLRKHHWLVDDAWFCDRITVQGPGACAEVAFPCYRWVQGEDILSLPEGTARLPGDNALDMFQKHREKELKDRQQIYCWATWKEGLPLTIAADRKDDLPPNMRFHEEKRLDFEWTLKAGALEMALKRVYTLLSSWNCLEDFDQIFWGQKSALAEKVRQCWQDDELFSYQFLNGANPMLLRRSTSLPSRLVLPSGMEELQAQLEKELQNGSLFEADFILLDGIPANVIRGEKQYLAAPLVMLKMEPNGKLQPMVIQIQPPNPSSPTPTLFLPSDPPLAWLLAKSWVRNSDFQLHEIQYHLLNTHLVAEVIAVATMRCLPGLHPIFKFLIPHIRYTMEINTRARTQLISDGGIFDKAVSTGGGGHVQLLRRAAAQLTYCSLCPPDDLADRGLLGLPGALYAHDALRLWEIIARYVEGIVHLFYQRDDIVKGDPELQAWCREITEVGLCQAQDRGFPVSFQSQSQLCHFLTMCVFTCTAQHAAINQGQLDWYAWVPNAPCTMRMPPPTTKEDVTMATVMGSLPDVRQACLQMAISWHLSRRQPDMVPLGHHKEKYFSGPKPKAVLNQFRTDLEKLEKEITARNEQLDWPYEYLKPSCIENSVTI
SMILES,"activity change, negative = inhibition",Potency
O=c1oc2ccccc2cc1S(=O)(=O)c1cccc(Cl)c1,-19.4% (inactive),
COCCn1nc2n(c1=O)CCN(S(=O)(=O)c1ccc(Cl)s1)CC2,7.1% (inactive),
CCC1CCCCN1C(=O)Cn1cccc1-c1nc(-c2ccc(F)cc2)no1 (stereo not drawn),6.64% (inactive),
O=C(Nc1ccc(Cl)nc1)c1ccc2cc[nH]c2n1,5.64% [at 12.5 µM] (inactive) and 1.76% [at 12.5 µM] (inactive),
Cc1cccc(NC(=S)N2CCC(O)CC2)c1C,6.13% (inactive),
Cc1ccc(C(NC(=O)Cc2cccs2)C(=O)Nc2ccc3c(c2)OCO3)cc1 (stereo not drawn),-0.457% (inactive),
COc1ccc(-c2nn(-c3ccccc3)cc2/C=C\C(=O)Nc2ccc(C(=O)O)cc2)cc1,,39.8 µM (active)
O=C(CNc1ccccc1)NNC(=O)c1cc(-c2ccccc2)nn1-c1ccccc1,7.23% (inactive),
N#Cc1cccc(-c2ccc3ncnc(NCc4cccs4)c3c2)c1,,50.1 µM (active)
O=C(Cn1nc(C(=O)O)c2ccccc2c1=O)Nc1cc(F)ccc1F,-13.9% (inactive),
Cc1ccc(NC(=O)C2=Cc3sc4c(c3CS2)CCCC4)c(C)c1,,20 µM (active)
CCC(=O)Nc1ccc2nc(-c3ccccc3C)oc2c1,-10.5% (inactive),
COC(=O)CNC(=O)c1cccc(C(F)(F)F)c1,5.28% (inactive),
Cc1[nH]n(C)c(=O)c1C(=O)c1c(-c2c(Cl)cccc2Cl)noc1C,-37.5% (inactive),
CCCC1CCC(c2ccc(-c3ccc4c(n3)CCC(CCC)C4)cc2)CC1 (stereo not drawn),-17.4% (inactive),
C[N+]1(CCNC(=O)/C=N/O)CCCCC1,,6.31 µM (active)
Cc1cccc(NC(c2cccc(F)c2)c2ccc3ccc(C)nc3c2O)n1 (stereo not drawn),,25.1 µM (active)
CCOC(=O)c1c(S(=O)(=O)N2CCCC(C(=O)NCc3cccc(C)c3)C2)c(C)n(C)c1C (stereo not drawn),-21.3% (inactive),
CCc1nc2nc3c(cn2n1)C(=O)CC(c1ccc(Cl)cc1)C3 (stereo not drawn),-5.2% (inactive),
CC(C)Cn1cnc2c1c(=O)n(CC(=O)OCc1ccc(F)cc1)c(=O)n2Cc1ccccc1,-0.353% (inactive),
CCCCCCn1c(NC)nc2c1c(=O)[nH]c(=O)n2C,-2.64% (inactive),
CCOC(=O)N1CCN(C(=O)c2ccc(N3C(=O)CCS3(=O)=O)cc2)CC1,29.3% (inactive),
N#Cc1ccccc1S(=O)(=O)N1CCN(Cc2c(O)ccc3ccccc23)CC1,,11.2 µM (active)

SMILES,"activity change, negative = inhibition",Potency
COc1ccccc1CNC(=O)c1ncoc1-c1cccc(C)c1,3.56% (inactive),
CCOC(=O)C(NC(=O)CC(C)C)(Nc1sc2c(c1C(N)=O)CCCC2)C(F)(F)F (stereo not drawn),0.0335% (inactive),
N#Cc1ccccc1CN1C(=O)S/C(=C/c2cccn2-c2cccc(C(=O)O)c2)C1=O,29.1% (inactive),
Cc1ccc(NC(=O)CN2c3ccccc3CC2C)c(Cl)c1 (stereo not drawn),-14.7% (inactive),
CCc1cccc(NC(=O)CC(C)C)c1,12.8% (inactive),
CCOc1ccc(C(=O)N2CCC(c3n[nH]c(=O)n3-c3ccccc3)CC2)cc1OCC,25.8% (inactive),
Cc1noc(-c2ccc(OC(F)(F)F)cc2)c1C(=O)NCc1ccc2c(c1)OCO2,47.3% (inactive),
O=C(/C=C(O)/C=C/c1ccc(O)cc1)/C=C/c1ccc(O)cc1,,28.2 µM (active)
N#C/C(=C/NC(=O)c1ccccc1)C(=O)N1CCOCC1,1.49% (inactive),
S=c1[nH]nc(CSCc2ccc(Cl)cc2Cl)n1-c1ccccc1,,28.2 µM (active)
CCOc1ccc(OCC)c(NS(=O)(=O)c2ccc3[nH]c(=O)ccc3c2)c1,-14.5% (inactive),
COc1ccc(C)cc1NC(=O)NC(C(=O)N1CCc2ccccc21)C(C)C (stereo not drawn),-18.5% (inactive),
COc1ccc(Cn2c(CN(C)S(C)(=O)=O)n[nH]c2=O)cc1,68.5% (inactive),
O=C(CCC1NC(=O)c2ccccc2NC1=O)NC1CCCCCC1 (stereo not drawn),-0.849% (inactive),
Cc1ccc(-n2c(=O)c3cccnc3n2CC(=O)Nc2ccc(F)cc2F)cc1C,-4.07% (inactive),
COc1cc(Nc2nc3ccccc3nc2NS(=O)(=O)c2ccc(C)cc2)cc(OC)c1,-0.377% (inactive),
Cc1ccc(C)c(Oc2coc3cc(OC(=O)C(C)C)ccc3c2=O)c1,-5.82% (inactive),
NC1=C([N+](=O)[O-])C(c2ccccc2)C2=C(CCCC2=O)O1 (stereo not drawn),10.4% (inactive),
Cc1[nH]c2ccccc2c1C=O,8.16% (inactive),
CCS(=O)(=O)NCC1(COc2ccc(C(F)(F)F)cn2)C[C@@H](O)[C@@H](O)C1 (stereo partly drawn),,12.6 µM (active)
CN(Cc1ccon1)C(=O)c1coc(COc2ccc(F)cc2Cl)n1,38.2% (inactive),
COc1ccc(CN2CCN(Cc3cccnc3)CC2)cc1OCc1ccccc1,,0.708 µM (active)
COC(=O)c1c(NC(=O)CCCOc2ccccc2)sc2c1CCC(C)C2 (stereo not drawn),0% (inactive),

SMILES,"activity change, negative = inhibition",Potency
O=C(CSc1nncn1-c1ccccc1F)Nc1ccccc1C(=O)Nc1ccccc1,14% (inactive),
Cc1nn2c(c1-c1ccccc1C(C)C)N(C(=O)c1cccc(C#N)c1)CCC2,-3.15% [at 176 µM] (inactive),
CC1(C)Cc2sc3c(=O)n(Cc4ccc(Cl)cc4Cl)cnc3c2CO1,-10.1% (inactive),
O=[N+]([O-])c1ccccc1CN1C[C@H](O)C[C@H]1c1nc(-c2ccc(F)cc2)no1,,39.8 µM (active)
COc1ccc(C2C(C#N)=C(N)N(c3ncn[nH]3)C3=C2C(=O)CCC3)cc1 (stereo not drawn),7.37% (inactive),
Cc1ccc([S+](=O)([O-])N2CCC3(CC2)CC(=O)N(c2ccccc2)c2ccccc2O3)cc1,0.498% (inactive),
CCCCOc1cc(O)c2c(=O)cc(-c3ccccc3)oc2c1,-23.1% (inactive),
Cc1nn(C)c2nc(C(C)C)cc(C(=O)N3CCN(c4ncccn4)CC3)c12,43.9% (inactive),
CCCCc1ccc(C(=O)Cn2nnc(-c3cccc(F)c3)n2)cc1,-34.4% (inactive),
COc1ccc(C2=CC(c3ccccc3Cl)n3nc(-c4ccc(Cl)cc4)nc3N2)cc1 (stereo not drawn),,5.01 µM (active)
CC(C)Oc1ccc(-c2cc(C(=O)NCc3ccncc3)c3ccccc3n2)cc1,2.41% (inactive),
O=C(NCc1ccccn1)C1CCN(C(=O)c2ccc(C(F)(F)F)cc2)CC1,-3.02% (inactive),
O=C(c1ccc2c(c1)OCO2)N1CCCN(C(=O)C2CC2)c2ccccc21,113% (inactive),
CNC(=O)c1ccc(-c2nc(CN3CCN(C(=O)Nc4ccc(C)c(C)c4)CC3)c(C)o2)cc1,8.91% (inactive),
CC(C)(C)NC(=O)C(=O)NN=C1CCCCCCC1,244% (inactive),
COc1ccc(C)cc1S(=O)(=O)N1CCN(S(=O)(=O)c2cc(C(=O)O)ccc2C)CC1,,15.8 µM (active)
CCC(CO)Oc1cc(NC(=O)c2ccc(Cl)cc2)c2ncn(C(C)C)c2c1 (stereo not drawn),,3.16 µM (active)
COc1ccc(C(=O)COC(=O)c2ccc3c(c2)OCCO3)cc1,-3.77% (inactive),
COc1ccc(S(=O)(=O)N2CCC(C(=O)Nc3cccc(C)c3)CC2)c2cccnc12,26.8% (inactive),
CC(=O)Nc1ccc(NC(=O)CSc2nnc(C3CC3)n2-c2ccccc2)cc1,14.7% (inactive),
CCOc1cccc(/C=N/N2C(=O)CSC2=S)c1O,,31.6 µM (active)
CC(C)(CNC(=O)c1ccccc1)CNC(=O)c1ccccc1,3.22% (inactive),
